MITF inh = MITF inhibitors, primary screen, biochemical, AlphaScreen, human. Microphthalmia-associated transcription factor (Homo sapiens), O75030. AlphaScreen MITF homodimerization, bead proximity signal. inhibition, % at 2.6 µM. 650,000 tested, 0.91% active; in the data active means inhibition above about 50%
Target sequence (O75030 whole entry, looked up): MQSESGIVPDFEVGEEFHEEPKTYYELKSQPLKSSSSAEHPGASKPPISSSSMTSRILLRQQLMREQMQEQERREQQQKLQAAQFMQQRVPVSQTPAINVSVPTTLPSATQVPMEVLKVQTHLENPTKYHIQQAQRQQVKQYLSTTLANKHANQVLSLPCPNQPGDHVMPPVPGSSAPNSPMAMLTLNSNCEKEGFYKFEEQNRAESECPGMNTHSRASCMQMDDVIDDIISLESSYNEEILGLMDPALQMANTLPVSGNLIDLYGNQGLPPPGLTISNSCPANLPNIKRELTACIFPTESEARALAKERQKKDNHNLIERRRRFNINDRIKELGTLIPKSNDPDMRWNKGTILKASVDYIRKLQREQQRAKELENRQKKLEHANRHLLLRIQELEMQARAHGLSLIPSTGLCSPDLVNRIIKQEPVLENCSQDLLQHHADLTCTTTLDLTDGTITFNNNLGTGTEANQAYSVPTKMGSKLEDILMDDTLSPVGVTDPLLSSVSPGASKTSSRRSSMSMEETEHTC
TEAD-YAP inh = TEAD-YAP interaction inhibition, primary screen, TEAD-YAP interaction inhibitor project, luminescence, HEK-TIYL cells. inhibition, % at 9.12 µM. 640,000 tested, 1.4% active. TEAD-Gal4/YAP UAS-luciferase luminescence; in the data active means inhibition above about 32%
FBW7 activator = FBW7 E3 ligase activators, primary screen, biochemical, AlphaScreen, human; normalized activity (activation), % at 26.1 µM; AlphaScreen FBW7–phospho-cyclin E peptide binding, activator screen; AID 1259310, 2017; F-box/WD repeat-containing protein 7 (Homo sapiens), Q969H0; 650,000 tested, 0.13% active; in the data active means normalized activity above about 1.9%;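 further: purified mutant Fbw7 with reduced substrate affinity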
GPR151 ag = activators of human GPR151, primary screen, cell-based, PathHunter beta-arrestin, luminescence; PathHunter beta-arrestin GPR151 cells; AID 1508602, 2020; G-protein coupled receptor 151 (Homo sapiens), Q8TDV0; activation, % at 11.2 µM; 650,000 tested, 1% active; in the data active means activation above about 4.9%
Hits are given with their value; – = inactive. The list is not random: actives were taken first. Their share in the collection is about 3.5%.

SMILES | MITF inh | TEAD-YAP inh | FBW7 activator | GPR151 ag
COC1=CC(=O)C=C(OC)C1=O | – | 55 | – | –
Oc1c(/C=N/n2cnnc2)sc2ccccc12 | – | 72.5 | – | –
COc1cccc(Oc2c(C)oc3cc(OS(C)(=O)=O)ccc3c2=O)c1 | – | 44 | – | –
Cc1ccc(S(=O)(=O)NC(=O)N2CCc3ccccc32)cc1 | – | – | – | –
Cc1cc2c(cc1S(=O)(=O)C(C)CC(=O)NC1CCCc3ccccc31)OCC(=O)N2 (configuration not stated) | – | – | – | –
CC[n+]1c(/C=C(/C)OC)sc2ccccc21 | – | 33 | – | –
CC(C)COC(=O)NCCOC(=O)Nc1ccc([N+](=O)[O-])cc1 | – | – | – | –
COc1ccc(Br)cc1/C=N/Nc1nnc2c(n1)[nH]c1ccccc12 | – | – | 2.1 | –
COc1ccc(-c2ccc3nnc(SCC(=O)c4ccccc4)n3n2)cc1 | – | – | – | –
O=C(NCCC1=CCCCC1)c1ccc(I)cc1 | – | – | – | –
CCOCCCNC1CCN(c2nc(C)c3cc(C)ccc3n2)CC1 | – | 48.6 | – | –
O=C1c2cccc3c(Br)ccc(c23)C(=O)N1O | – | – | – | –
CCOc1ccccc1OCCN1CC(C)OC(C)C1 (configuration not stated) | – | – | – | –
CC(=O)c1ccc(OCCCCN2CCCC2)cc1 | – | – | – | –
COc1ccc(/C=C2\SC(=Nc3ccccc3)NC2=O)c2ccccc12 | – | 63.2 | – | –
COc1cc2c(cc1OC)C(C(=O)NC1CCCC1)C1c3ccccc3CCN1C2=O (configuration not stated) | – | – | – | –
O=C(CN1CCOCC1)N/N=C/c1cn(Cc2ccccc2Cl)c2ccccc12 | – | – | – | –
COCc1cc(CN2CCC(C)CC2)c(O)c2ncccc12 | 103.9 | 64.9 | – | –
Cc1ccc(/C=C2/SC(=S)N(CCCC(=O)O)C2=O)cc1 | – | 85.9 | – | –
CCOC(=O)c1cccc(NC(=O)CCC2CCCCC2)c1 | – | – | 2.1 | –
O=C(CSc1nnc(-c2ccncc2)n1Cc1ccccc1)N1CCc2ccccc21 | – | – | – | –
COCCNc1cc(-c2ccncc2)nc(-c2ccccn2)n1 | – | – | – | –
CCCc1oc2ccc(NS(=O)(=O)c3ccc(F)cc3)cc2c1C(=O)OCC | – | – | – | –
O=C(CSc1nnc2c(n1)[nH]c1ccccc12)Nc1ccc(Cl)cn1 | – | 56.9 | – | –
Cc1ccc(C2=NN(C(=O)c3ccco3)C(O)(C(F)(F)F)C2)cc1 (configuration not stated) | – | – | – | –
SMILES | MITF inh | TEAD-YAP inh | FBW7 activator | GPR151 ag
CCC(=O)NC(c1ccc2c(c1)OCO2)c1cc([N+](=O)[O-])c2cccnc2c1O (configuration not stated) | 62.9 | – | – | –
Cc1cc(C=C2C(=O)NC(=O)NC2=O)c(C)n1-c1ccc(C(=O)O)c(Cl)c1 | 54 | – | – | –
CCOc1ccc(NC2=C(N3CCOCC3)C(=O)c3ccccc3C2=O)cc1 | 53.8 | – | – | –
Cc1ccc(Cl)cc1NC(=O)CSc1nc2ccccc2[nH]1 | – | – | – | –
O=C(O)c1ccc2c(c1)C1C=CCC1C(c1ccccc1)N2 (configuration not stated) | 59 | – | – | –
CCNc1nccc(NCc2cccc(C(F)(F)F)c2)n1 | – | 37.2 | – | –
Cn1c(=O)n(C)c2cc(NS(=O)(=O)c3ccc(C(C)(C)C)cc3)ccc21 | – | – | – | –
CN=c1scc(-c2ccccc2F)n1/N=C/c1ccsc1 | – | 99 | – | –
Cc1ccc(Nc2nc(Nc3ccc(C)cc3)nc(Sc3nc4ccccc4s3)n2)cc1 | – | – | – | –
Cc1cnc(SCCN2CCOCC2)nc1C1CCCN(C(=O)Cc2ccsc2)C1 (configuration not stated) | – | – | – | –
Cc1cnc(NC(=O)CN2CCC(O)(c3ccccn3)CC2)s1 | – | – | – | –
Fc1cc(-c2cn[nH]c2)cc(-c2ccnc(Nc3ccc(-n4cnc(C(F)(F)F)n4)cc3)n2)c1 | – | – | – | –
c1ccc(CNc2nc(Nc3cnccn3)nc3nc[nH]c23)cc1 | – | – | 11 | –
CCCCN1CC(C(=O)NCCc2ccccc2)CC1=O (configuration not stated) | – | – | – | –
CCOc1ccc(NC(=O)c2cccc(O)c2)cc1 | – | 80 | – | –
O=C(c1cccc2ccccc12)N1CCCc2ccccc21 | – | – | – | –
CCCCc1ccc(N/C(N)=N/c2nc(C)cc(C)n2)cc1 | – | 54.4 | – | –

Screening results deposited in PubChem by The Scripps Research Institute Molecular Screening Center.
